# Results: PubChem BioAssay (NCI)
# About 83,000 compounds went through this panel and 20% of them were active in at least one assay; those are over-represented in the sample as a whole.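 Testing used 96-well plates and a 48-hour single-concentration exposure. Example: -40 means 40% of the starting cells died.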 Activity calls are given as the source filed them. The calls were made as follows: active = growth percent below 10; inactive = the rest.
# Tested on: OVCAR-5 ovarian
# Assay: NCI-60 one-dose screen, 48 h (100 = growth as untreated, 0 = no growth, -100 = all killed)
# Details: 10 µM unless noted
row,SMILES,growth
1,C#C[C@]1(O)CC[C@H]2[C@@H]3CC=C4c5nc(Nc6ncccn6)sc5CC[C@]4(C)[C@H]3CC[C@@]21C,86% (inactive)
2,CC(C)(C)c1cc(C(=O)N2CCC(C(=O)NCCN)CC2)cc(C(C)(C)C)c1,98.9% (inactive)
3,CCOC(=O)/C(C#N)=C(\C)CCc1ccccc1,108% (inactive)
4,COc1ccc2c3ccnc(C(F)(F)F)c3n(CCCCN)c2c1,54.8% (inactive)
5,O=C(O)c1cccc(CN2CCN(c3cc4c(cc3F)c(=O)c(C(=O)O)cn4C3CC3)CC2)c1O,102% (inactive)
6,CCN(CC)c1ccc2cc(C(Nc3ccc(Br)c(C(F)(F)F)c3)c3nnnn3C(C)(C)C)c(=O)oc2c1 (centres undefined),92% (inactive)
7,O=C(NCCCNC(=O)OCc1ccc2c(Br)cc(Br)c(O)c2n1)OCc1ccc2c(Br)cc(Br)c(O)c2n1,-63% (active)
8,C[N+](C)(C)c1ncnc2[n-]cnc12,76.4% (inactive)
9,O=S(=O)(c1ccc(N/N=C\c2ccccc2Cl)cc1)c1ccc(N/N=C/c2ccccc2Cl)cc1,82.6% (inactive)
10,CCCOc1ccc(-c2nc(-c3ccc(N)cc3)cs2)cc1,108% (inactive)
11,O=C(NCc1ccc(Cn2c(=O)sn(-c3ccccc3)c2=O)cc1)OCc1ccc2c(Br)cc(Br)c(O)c2n1,-62.7% (active)
12,N#CCCc1c[nH]c2ccccc12,102% (inactive)
13,C=CCCCCCCCCC(=O)OC(C)C,99.2% (inactive)
14,COc1cc2c(cc1OCCCCCOc1ccc(-n3c(C)nc4ccccc4c3=O)cc1)N=C[C@@H]1CCCN1C2=O,10.5% (inactive)
15,Cc1cccc(/C=C2\N=C(c3ccccc3)N(c3ccc(S(N)(=O)=O)cc3)C2=O)c1,99.1% (inactive)
16,Clc1ccc(/C=N/Nc2nc3ccccc3s2)c(Cl)c1,103% (inactive)
17,CCOC(=O)COc1c(C)cc(SSc2cc(C)c(OCC(=O)OCC)c(C)c2)cc1C,128% (inactive)
18,Nc1nc(Nc2ccccc2)c2ncn(Cc3cc4c(cc3Br)OCO4)c2n1,32.1% (inactive)
19,CCOC(=O)c1c[nH]n2c(=S)ncnc12,103% (inactive)
20,CC1(C)CC[C@]2(C(N)=O)CC[C@]3(C)C(=CC[C@@H]4[C@@]5(C)C/C(=C/c6cccnc6)C(=O)C(C)(C)[C@@H]5CC[C@]43C)[C@@H]2C1,-64% [100 µM] (active)
21,O=[N+]([O-])c1cc(CCl)ccc1OCCBr,108% (inactive)
22,O=C1COCCN1c1ccc(Nc2nc(Cl)nc(N3CCOCC3)n2)cc1,88.3% (inactive)
23,O=C(OCc1ccc2c(Cl)cc(Cl)c(O)c2n1)N1CCNCC1,55.5% (inactive)
24,Cc1ccc(S(=O)(=O)NCCCNc2nccc(-c3c(-c4cccc(F)c4)nc4occn34)n2)cc1,96.5% (inactive)
25,COc1cc(Cl)cc(-c2nn(C(=O)NS(=O)(=O)c3ccccc3)cc2-c2ccncc2)c1,96.5% (inactive)
26,Cn1cc(-c2noc(-c3cn(C)c4ncccc34)n2)c2cc(Cl)ccc21,79.7% (inactive)
27,CC(C)CSc1ncnc2nc[nH]c12,86.6% (inactive)
28,Cc1cnc([C@]23CC[C@@H](C)[C@H](C)[C@H]2C2=CC[C@@H]4[C@@]5(C)Cc6c([nH]c7ccccc67)C(C)(C)[C@@H]5CC[C@@]4(C)[C@]2(C)CC3)o1,59.7% [100 µM] (inactive)
29,CC1(C)CC[C@]2(C(=O)O)CC[C@]3(C)C(=CC[C@@H]4[C@@]5(C)C/C(=C/c6ccco6)C(=O)C(C)(C)[C@@H]5CC[C@]43C)[C@@H]2C1,-64.2% [100 µM] (active)
